Among all 65,000 compounds or so, about 1,200 (1.8%) were called active. For the sample, actives were picked, then their nearest neighbours and some compounds at random. Values without a mark were called inactive. No stated cut-off is given here; in the data, active means inhibition above about 50%; inactive means the rest.
Target: Gag-Pol polyprotein (Human immunodeficiency virus type 1 group M subtype B (isolate HXB2)) (UniProt P04585)
Experiment: HIV-1 RT RNase H inhibitors, primary screen, biochemical, fluorescence (AID 565)
Conditions: RT-RNase H RNA/DNA duplex cleavage, at 10 µM, stronger effect = higher value

Row | Compound | inhibition
1 | Cc1ccccc1NC(=O)Cc1nnc(SCC(=O)N2CCN(c3ccccc3)CC2)n1C | 1.53%
2 | Cc1cccc(NC(=O)C2CCCN2S(=O)(=O)c2ccc(F)cc2)c1C (stereo not drawn) | -5.03%
3 | Cc1cc(C)c(C#N)c(SCc2ccccc2C(=O)O)n1 | -5.35%
4 | Cc1ccc2[nH]c3c(c2c1)CN(C(=O)CN1CCN(c2ccccc2)CC1)CC3 | -8.5%
5 | O=C(NCc1ccccn1)c1cc2ccccc2oc1=O | -3.63%
6 | Cc1ccc(OCCCC(=O)N2CCOCC2)c(C)c1 | -20.5%
7 | CCCc1nnc(NC(=O)CN2C(=O)c3ccccc3S2(=O)=O)s1 | 89.7% (active)
8 | CCCCc1nc2ccccc2c(=O)n1NC(=O)c1c(O)c2cccc3c2n(c1=O)CC3 | 4.26%
9 | COC(=O)c1cn(-c2ccccc2)nc1-c1cccnc1 | -35.4%
10 | Cc1cc(=O)n2nc(N3CCCC(C(=O)NCCC4=CCCCC4)C3)sc2n1 (stereo not drawn) | -4.48%
11 | COc1ccc(N2C(=O)CN=C2Nc2cccc(C)c2C)cc1OC | 93.2% (active)
12 | CCOC(=O)CSc1nc2c(sc(=S)n2CCc2ccccc2)c(=O)n1Cc1ccco1 | 60.1% (active)
13 | CS(=O)(=O)N(CC(=O)N1CCN(c2cccc(Cl)c2)CC1)c1ccccc1 | -9.31%
14 | Cc1ccc(-n2nc(-c3ccco3)cc2C(=O)NCc2cccnc2)cc1 | 61.9% (active)
15 | O=C(OCc1nnc(-c2ccccc2)o1)c1ccc2c(c1)C(=O)N(CCc1ccccc1)C2=O | 16.2%
16 | COc1cc(C2C(C(=O)c3ccc(C)o3)=C(O)C(=O)N2Cc2cccnc2)ccc1O (stereo not drawn) | 5.97%
17 | COc1ccc(OCCCC(=O)Nc2nnc(C3CCCO3)s2)cc1 (stereo not drawn) | 8.11%
18 | Cc1nc2nc(CSc3nc4ccccc4s3)cc(=O)n2[nH]1 | 4.18%
19 | Cc1cccc(-n2c(N)cc(=O)nc2SC(C)C(=O)NC2CCCCC2)c1 (stereo not drawn) | -4.66%
20 | CN1CCN(C(=O)C2C3C=CC(C3)C2C(=O)O)CC1 (stereo not drawn) | 0.5%
21 | O=C(NC1CCCCC1)N1CCc2[nH]c3ccccc3c2C1 | -1.26%
22 | Oc1ccc(-c2csc(Nc3cccnc3)n2)cc1 | 34.2%
23 | COc1ccc(CCn2c(=N)c(C(=O)NCc3ccco3)cc3c(=O)n4cccc(C)c4nc32)cc1 | 64.2% (active)
24 | CCOc1cc(/C=N/O)cc(Br)c1OC | -18.2%
25 | CC(C)(C)c1cc(C(=O)NCc2cccnc2)ccn1 | 3.16%
26 | COc1ccccc1NC(=O)c1ccc(C)s1 | -6.32%
27 | Cc1ccccc1NC(=O)c1ccccc1 | -3.87%
28 | Cc1nnc(NC(=O)CCC(=O)N2CCC(C)CC2)s1 | -0.8%
